Records with an inconclusive call do not appear. Active and inactive are the calls of the source. How the source made its calls: active means hit-call score of the fitted dose curve at least 0.9, where 1 is the maximum; inconclusive means response in the unintended direction; inactive means score below 0.9.

For orientation: AC50 means the concentration giving half of the maximal activity seen.

A short description of this experiment: ACEA_ER_80hr: ACEA Biosciences xCELLigence Real-Time Cell Analysis on Estrogen Receptor Agonism for Proliferation (AID 2282667). The following applies: T47D proliferation, impedance (xCELLigence), 80 h. The procedure:
ACEA_ER is a cell-based, single-readout assay that uses T47D, a human breast cell line, with measurements taken at 80 hours after chemical dosing in a 96-well plate, although TO2 (mc0.srcf) used a 384-well plate. Differences in plate size can be ignored given data normalization.ACEA_ER_80hr is one of two assay component(s) measured or calculated from the ACEA_ER assay. It is designed to make measurements of real-time cell-growth kinetics, a form of growth reporter, as detected with electrical impedance signals by Real-Time Cell Electrode Sensor (RT-CES) technology.Data from the assay component ACEA_ER_80hr was analyzed into 1 assay endpoint. This assay endpoint, ACEA_ER_80hr_Positive, was analyzed in the positive analysis fitting direction relative to DMSO as the negative control and baseline of activity. Using a type of growth reporter, measures of the cells for gain-of-signal activity can be used to understand the signaling at the pathway-level as they relate to the gene ESR1. Furthermore, this assay endpoint can be referred to as a primary readout, because this assay has produced multiple assay endpoints where this one serves a signaling function. To generalize the intended target to other relatable targets, this assay endpoint is annotated to the nuclear receptor intended target family, where the subfamily is steroidal.
The xCELLigence system Multi-E-Plate stations were used to measure the time-dependent response to chemicals. Each compound was tested in an eight-point, 1:4 serial dilution series starting at a maximum final concentration of 100 uM. A maximum starting concentration of 0.5% DMSO was present in the 100 uM chemical samples and was diluted along with the test article dilution series. The screen was performed in biological duplicate using two separate, 96-well, E-Plates 96 for each dilution series (n = 2). Positive controls (MG132 and E2) and a negative control (assay media) were tested in quadruplicate on each testing plate. […] Reference compounds were tested with 8 concentrations with 1:5 serial dilutions. All screening was carried out by ACEA Biosciences, Inc. (San Diego, CA). T-47D cells purchased from ATCC were maintained in RPMI1640 media supplemented with 10% characterized fetal bovine serum (FBS). […] Cells were then detached and seeded in E-Plates 96 in assay medium. After overnight monitoring of growth once every hour, compounds were added to […] cells and remained in the medium until the end of the experiment. Cellular responses were then recorded once every 5 min for the first 5 h, and once every hour for an additional 100 h.
As to `FC(F)(F)C(F)(F)CNCC(F)(F)C(F)(F)F`, the outcome was inactive.

As to `CCc1c(Br)c(Br)c(Br)c(Br)c1Br`, the call was inactive.

For `Nc1ccc(Oc2cccc(Oc3ccc(N)cc3)c2)cc1`, the outcome was inactive.

As to `FC1CC(F)(F)C(F)(F)C1(F)F` (stereo not given), the call was inactive.

As for `CCCCNc1ccccc1`, the compound was called inactive.

Consider `c1ccc(-c2ccccc2-c2ccccc2)cc1`, for which the half-maximal activity concentration (AC50) is 0.534 µM (active).

Turning to `O=C(O)C(F)(F)C(F)(F)C(F)(F)C(F)(F)C(F)(F)C(F)(F)C(F)(F)C(F)(F)C(F)(F)C(F)(F)C(F)(F)C(F)(F)C(F)(F)F`, the outcome was inactive.

For the compound `FC(F)(F)C(F)(F)C(F)(F)C(F)(F)C(F)(F)CCI`, the compound was called inactive.

Consider `Cc1cc(C)cc(O)c1`, for which the outcome was inactive.

`C=CC(=O)OCC(F)(F)C(F)(F)C(F)(F)C(F)(F)COC(=O)C=C`: the compound was called inactive.

For the compound `CO[Si](OC)(c1ccccc1)c1ccccc1`, the call was inactive.

On to `Cc1ccc(S(=O)(=O)OCC(F)(F)C(F)(F)C(F)(F)C(F)(F)C(F)(F)C(F)F)cc1`, for which the call was inactive.

Regarding `CNC(=S)NC`, the compound was classed as inactive.

In the case of `CCCCCCOC(=O)c1ccccc1`, the call was inactive.

`CCc1ccc(C(c2ccc(CC)cc2)C(Cl)Cl)cc1`: the compound was classed as inactive.

Turning to `C=CC(=O)OCC(F)(F)C(F)(F)C(F)(F)C(F)(F)C(F)(F)C(F)(F)C(F)(F)F`, the compound was called inactive.

As for `O=C(O)C(F)(F)C(F)(F)C(F)(F)C(F)(F)C(F)(F)C(F)(F)C(F)(F)C(F)(F)C(F)(F)C(F)(F)C(F)(F)C(F)(F)F`, the outcome was inactive.

On to `O=C(O)C(F)(F)C(F)(F)C(F)(F)C(F)(F)F`, for which the call was inactive.

For the compound `COC(=O)C1CCC(C(=O)OC)CC1` (stereo not given), the compound was classed as inactive.

As for `O=C(CC(=O)C(F)(F)C(F)(F)F)C(F)(F)F`, the call was inactive.

`CCCCOc1ccc(N)cc1`: the result was inactive.

Regarding `C=C(C)C(=O)OCCC(F)(F)C(F)(F)C(F)(F)C(F)(F)C(F)(C(F)(F)F)C(F)(F)F`, the compound was called inactive.

On to `C=CC(F)(F)C(F)(F)C(F)(F)C(F)(F)C(F)(F)C(F)(F)C(F)(F)C(F)(F)F`, for which the outcome was inactive.

As to `C=CC/C=C/C/C=C/C/C=C/C`, the outcome was inactive.

With `Nc1cc(Cl)c(N)c(Cl)c1`, the AC50 was 13.5 µM (active).

Consider `FC(F)(F)C(F)(F)C(F)(F)C(F)(F)C(F)(F)C(F)(F)C(F)(F)C(F)(F)F`, for which the result was inactive.

In the case of `CC/C=C\CCOC(=O)c1ccccc1`, the compound was called inactive.

For `Nc1ccc(S(=O)(=O)Nc2nccs2)cc1`, the call was inactive.

For `O=C(O)C(F)(F)C(F)(F)C(F)(F)C(F)(F)C(F)(F)C(F)(F)C(F)(F)C(F)(F)Cl`, the compound was called inactive.

`N=C(N)C(F)(F)C(F)(F)C(F)(F)C(F)(F)C(F)(F)C(F)(F)C(F)(F)F`: the compound was classed as inactive.

Turning to `CCCCC(CC)COP(=O)(O)OCC(CC)CCCC` (stereo not given), the compound was called inactive.

Regarding `O=C(C=Cc1ccccc1)OCC=Cc1ccccc1`, the result was inactive.

Turning to `OCC(F)(F)C(F)(F)C(F)(F)C(F)(F)C(F)(F)C(F)(F)F`, the outcome was inactive.

As to `C=C(C)C(=O)OCC(F)(F)C(F)(F)C(F)(F)F`, the outcome was inactive.

With `FC(F)(F)C(F)(F)C(F)(F)C(F)(F)C(F)(F)C(F)(F)C(F)(F)C(F)(F)CCS`, the result was inactive.

Turning to `CCCCCCOC(=O)c1ccccc1O`, the compound was called inactive.

In the case of `CCN(Cc1cccc(S(=O)(=O)O)c1)c1ccc(C(=C2C=CC(=[N+](CC)Cc3cccc(S(=O)(=O)O)c3)C=C2)c2ccc(O)cc2S(=O)(=O)[O-])cc1`, the compound was classed as inactive.

With `CCCCCCCOC(=O)c1ccccc1C(=O)OCCCCCCC`, the outcome was inactive.

For `CCCCCCS`, the result was inactive.

For the compound `FC(F)(F)C(F)(F)C(F)(F)C(F)(F)C(F)(F)C(F)(F)CC1CO1` (stereo not given), the compound was called inactive.
